Results reported in the supplement of paper PMC11732987, “Enantioselective OTUD7B fragment discovery through chemoproteomics screening and high-throughput optimisation” (Communications Chemistry, 2025).
A number with no mark means an inactive call.

Assays:
Test in all cases: log2 ratio of Biotin-Ahx-Ub-VS probe labelling (compound/DMSO); higher = less target engagement, active = hit call of the paper (q ≤ 0.05, log2 ratio ≤ -1)
Conditions in all cases: treatment time: 3 h
[1] = compound: CN(Cc1cccc(Br)c1)C(=O)CCl
Summary of the method: (§1)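 For activity-based profiling, 495 µg portions of HEK293T lysate in Tris/CHAPS/IGEPAL buffer with protease inhibitors were treated in triplicate with compound at 50 or 200 µM or with DMSO for 3 h. A 1 h incubation with Biotin-Ahx-Ub-VS (0.5 µM final) followed, then NeutrAvidin enrichment, LysC and trypsin digestion and diaPASEF LC-MS/MS. The compound/DMSO base-two log ratios were averaged from median-normalised label-free quantities using an unpaired t-test. Proteins needed at least 2 unique peptides to be included.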

[2] = compound: CN(Cc1cccc(OCc2ccccc2C)c1)C(=O)CCl
Summary of the method: as §1

[3] = compound: CN(Cc1ccccc1)C(=O)CCl
Summary of the method: as §1

[4] = compound: COc1ccc(CN(C)C(=O)CCl)cc1
Summary of the method: as §1

[5] = compound: COc1cccc(CN(CCCc2ccccc2)C(=O)CCl)c1
Summary of the method: as §1

[6] = compound: ClCC(=O)N1CCc2cc(Cl)c(Cl)cc2C1
Summary of the method: as §1

[7] = compound: ClCC(=O)N1CCc2nc(ncc2C1)-c1ccccc1
Summary of the method: as §1

[8] = compound: ClCC(=O)N1CCc2nocc2C1
Summary of the method: as §1

[9] = compound: ClCC(=O)N1CCc2scc(Br)c2C1
Summary of the method: as §1

[10] = compound: ClCC(=O)NC(C1CCCC1)c1cccs1
Summary of the method: as §1

[11] = compound: ClCC(=O)NC1CCCc2ccccc12
Summary of the method: as §1

[12] = compound: ClCC(=O)NC1CCOc2ccc(Cl)cc12
Summary of the method: as §1

[13] = compound: ClCC(=O)NC1CCSc2ccccc12
Summary of the method: as §1

[14] = compound: ClCC(=O)N[C@H]1CCCc2ccccc12
Summary of the method: as §1

[15] = compound: Fc1ccc(N2CCN(c3nc4c(CN(C(CCl)=O)CC4)cn3)CC2)cc1.Cl.Cl
Summary of the method: as §1

Chain of UniProt P40818 (P40818 whole entry): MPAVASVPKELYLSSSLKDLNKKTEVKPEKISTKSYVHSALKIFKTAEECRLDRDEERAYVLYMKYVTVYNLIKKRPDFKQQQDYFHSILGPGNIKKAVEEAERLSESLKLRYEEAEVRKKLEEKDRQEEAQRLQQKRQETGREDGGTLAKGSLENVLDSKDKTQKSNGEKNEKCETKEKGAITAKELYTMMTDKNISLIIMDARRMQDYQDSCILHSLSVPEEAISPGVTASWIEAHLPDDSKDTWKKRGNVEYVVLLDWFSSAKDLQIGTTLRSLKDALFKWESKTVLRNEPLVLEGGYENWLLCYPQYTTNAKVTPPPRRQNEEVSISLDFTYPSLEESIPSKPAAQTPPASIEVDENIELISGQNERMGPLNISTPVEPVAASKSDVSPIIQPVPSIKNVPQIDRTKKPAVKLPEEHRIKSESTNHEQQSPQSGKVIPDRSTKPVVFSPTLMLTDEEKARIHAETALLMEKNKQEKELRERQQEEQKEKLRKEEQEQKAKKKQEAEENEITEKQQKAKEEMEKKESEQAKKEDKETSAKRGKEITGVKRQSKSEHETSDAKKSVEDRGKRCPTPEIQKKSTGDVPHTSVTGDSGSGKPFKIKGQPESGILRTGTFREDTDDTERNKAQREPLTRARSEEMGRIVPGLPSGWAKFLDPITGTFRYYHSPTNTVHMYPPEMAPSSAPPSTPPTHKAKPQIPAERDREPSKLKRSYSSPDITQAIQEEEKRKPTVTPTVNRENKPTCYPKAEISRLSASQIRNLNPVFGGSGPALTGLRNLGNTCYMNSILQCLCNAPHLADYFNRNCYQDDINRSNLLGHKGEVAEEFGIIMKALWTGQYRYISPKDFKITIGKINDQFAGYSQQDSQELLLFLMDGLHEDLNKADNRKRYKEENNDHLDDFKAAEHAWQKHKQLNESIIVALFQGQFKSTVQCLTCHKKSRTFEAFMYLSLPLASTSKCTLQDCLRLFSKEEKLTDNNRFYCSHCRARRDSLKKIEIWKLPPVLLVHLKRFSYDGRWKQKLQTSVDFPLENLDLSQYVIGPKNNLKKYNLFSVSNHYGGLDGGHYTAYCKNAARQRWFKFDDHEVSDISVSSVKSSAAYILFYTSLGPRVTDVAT
Chain of UniProt Q9UPU5 (Q9UPU5 whole entry): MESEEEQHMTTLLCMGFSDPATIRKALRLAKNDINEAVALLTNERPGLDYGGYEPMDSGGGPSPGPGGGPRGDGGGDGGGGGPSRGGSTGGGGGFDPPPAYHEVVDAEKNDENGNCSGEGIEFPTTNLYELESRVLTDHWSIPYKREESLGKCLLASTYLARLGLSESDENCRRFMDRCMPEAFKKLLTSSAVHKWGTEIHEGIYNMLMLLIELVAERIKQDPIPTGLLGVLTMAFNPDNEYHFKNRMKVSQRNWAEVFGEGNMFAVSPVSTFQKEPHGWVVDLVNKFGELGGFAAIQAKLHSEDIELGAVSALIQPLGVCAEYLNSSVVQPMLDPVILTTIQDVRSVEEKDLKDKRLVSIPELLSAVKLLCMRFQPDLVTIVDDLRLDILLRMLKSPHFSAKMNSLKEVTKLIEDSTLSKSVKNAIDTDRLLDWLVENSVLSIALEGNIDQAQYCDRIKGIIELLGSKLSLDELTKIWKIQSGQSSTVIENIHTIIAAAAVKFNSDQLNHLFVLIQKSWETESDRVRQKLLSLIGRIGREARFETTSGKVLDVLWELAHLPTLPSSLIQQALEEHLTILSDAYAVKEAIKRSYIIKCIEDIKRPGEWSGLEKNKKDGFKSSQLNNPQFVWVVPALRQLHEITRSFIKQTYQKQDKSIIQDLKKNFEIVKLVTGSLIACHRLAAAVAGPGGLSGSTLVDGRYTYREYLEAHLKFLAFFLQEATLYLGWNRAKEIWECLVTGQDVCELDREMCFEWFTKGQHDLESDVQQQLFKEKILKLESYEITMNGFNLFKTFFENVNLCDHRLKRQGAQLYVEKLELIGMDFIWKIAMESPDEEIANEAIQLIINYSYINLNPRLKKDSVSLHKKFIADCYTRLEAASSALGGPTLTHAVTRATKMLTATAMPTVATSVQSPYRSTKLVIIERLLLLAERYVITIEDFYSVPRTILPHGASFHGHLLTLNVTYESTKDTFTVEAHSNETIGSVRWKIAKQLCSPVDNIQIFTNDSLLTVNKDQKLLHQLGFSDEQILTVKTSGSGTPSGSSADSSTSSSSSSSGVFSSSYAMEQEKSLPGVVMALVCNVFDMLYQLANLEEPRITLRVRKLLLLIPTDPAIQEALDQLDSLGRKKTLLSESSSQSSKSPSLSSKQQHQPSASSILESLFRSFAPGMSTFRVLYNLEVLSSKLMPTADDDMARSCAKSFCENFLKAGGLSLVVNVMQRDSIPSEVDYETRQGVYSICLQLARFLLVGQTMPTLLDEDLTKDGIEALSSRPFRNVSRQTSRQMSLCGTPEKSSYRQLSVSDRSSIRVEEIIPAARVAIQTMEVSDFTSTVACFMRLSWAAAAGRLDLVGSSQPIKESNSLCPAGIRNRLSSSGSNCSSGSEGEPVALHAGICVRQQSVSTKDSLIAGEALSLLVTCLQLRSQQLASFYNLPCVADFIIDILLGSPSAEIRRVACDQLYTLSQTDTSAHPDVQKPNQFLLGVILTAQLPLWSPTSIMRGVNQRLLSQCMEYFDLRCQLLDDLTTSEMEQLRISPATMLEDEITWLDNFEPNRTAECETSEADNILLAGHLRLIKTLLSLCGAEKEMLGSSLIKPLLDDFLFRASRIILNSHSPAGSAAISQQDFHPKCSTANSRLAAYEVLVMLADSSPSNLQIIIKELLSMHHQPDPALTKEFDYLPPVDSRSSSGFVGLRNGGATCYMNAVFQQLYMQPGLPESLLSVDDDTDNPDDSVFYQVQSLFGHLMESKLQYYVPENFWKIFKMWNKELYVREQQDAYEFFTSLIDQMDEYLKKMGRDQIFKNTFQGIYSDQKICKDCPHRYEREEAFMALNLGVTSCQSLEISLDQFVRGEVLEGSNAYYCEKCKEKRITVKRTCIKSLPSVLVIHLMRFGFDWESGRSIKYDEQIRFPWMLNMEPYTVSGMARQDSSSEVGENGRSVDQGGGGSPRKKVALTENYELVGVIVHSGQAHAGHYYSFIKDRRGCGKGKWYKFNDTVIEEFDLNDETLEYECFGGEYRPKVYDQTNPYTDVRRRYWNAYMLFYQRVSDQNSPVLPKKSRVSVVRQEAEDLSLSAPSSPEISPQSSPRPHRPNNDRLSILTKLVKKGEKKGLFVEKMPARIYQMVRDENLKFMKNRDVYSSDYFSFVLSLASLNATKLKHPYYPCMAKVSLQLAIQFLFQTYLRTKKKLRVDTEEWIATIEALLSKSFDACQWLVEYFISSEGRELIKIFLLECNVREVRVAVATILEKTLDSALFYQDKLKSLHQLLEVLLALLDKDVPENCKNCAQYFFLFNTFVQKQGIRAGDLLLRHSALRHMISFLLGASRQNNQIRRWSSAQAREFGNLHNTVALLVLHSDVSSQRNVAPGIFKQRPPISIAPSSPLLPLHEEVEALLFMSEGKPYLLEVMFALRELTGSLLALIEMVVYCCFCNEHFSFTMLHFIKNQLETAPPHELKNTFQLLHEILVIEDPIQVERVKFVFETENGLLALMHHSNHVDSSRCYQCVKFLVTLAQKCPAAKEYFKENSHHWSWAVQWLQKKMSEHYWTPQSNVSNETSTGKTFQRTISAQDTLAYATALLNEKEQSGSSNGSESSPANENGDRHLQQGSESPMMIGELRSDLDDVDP
Chain of UniProt P45974 (P45974 whole entry): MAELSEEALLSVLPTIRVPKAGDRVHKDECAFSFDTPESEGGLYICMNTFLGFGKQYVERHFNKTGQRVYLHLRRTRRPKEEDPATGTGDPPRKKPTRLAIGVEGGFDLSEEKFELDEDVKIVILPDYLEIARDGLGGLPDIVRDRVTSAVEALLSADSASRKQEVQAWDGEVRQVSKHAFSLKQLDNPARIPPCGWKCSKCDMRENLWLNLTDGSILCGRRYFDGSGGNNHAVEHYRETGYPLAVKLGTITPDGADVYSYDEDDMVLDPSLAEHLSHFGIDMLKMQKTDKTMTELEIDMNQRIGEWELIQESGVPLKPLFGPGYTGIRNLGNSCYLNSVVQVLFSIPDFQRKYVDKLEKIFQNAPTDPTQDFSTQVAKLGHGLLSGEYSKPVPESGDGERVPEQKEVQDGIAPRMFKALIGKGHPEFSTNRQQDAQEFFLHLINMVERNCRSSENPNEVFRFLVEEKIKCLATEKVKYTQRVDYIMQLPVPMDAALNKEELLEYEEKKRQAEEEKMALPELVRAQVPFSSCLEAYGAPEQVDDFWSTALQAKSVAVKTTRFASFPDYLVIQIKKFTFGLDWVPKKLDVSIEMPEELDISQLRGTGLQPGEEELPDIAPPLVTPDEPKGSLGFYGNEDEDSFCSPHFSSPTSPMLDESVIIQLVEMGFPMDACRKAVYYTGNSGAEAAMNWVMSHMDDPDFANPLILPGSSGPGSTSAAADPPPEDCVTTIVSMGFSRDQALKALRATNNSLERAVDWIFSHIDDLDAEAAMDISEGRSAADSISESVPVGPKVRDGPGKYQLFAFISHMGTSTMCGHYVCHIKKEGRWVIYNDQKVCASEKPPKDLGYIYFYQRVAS
Chain of UniProt Q9UPT9 (Q9UPT9 whole entry): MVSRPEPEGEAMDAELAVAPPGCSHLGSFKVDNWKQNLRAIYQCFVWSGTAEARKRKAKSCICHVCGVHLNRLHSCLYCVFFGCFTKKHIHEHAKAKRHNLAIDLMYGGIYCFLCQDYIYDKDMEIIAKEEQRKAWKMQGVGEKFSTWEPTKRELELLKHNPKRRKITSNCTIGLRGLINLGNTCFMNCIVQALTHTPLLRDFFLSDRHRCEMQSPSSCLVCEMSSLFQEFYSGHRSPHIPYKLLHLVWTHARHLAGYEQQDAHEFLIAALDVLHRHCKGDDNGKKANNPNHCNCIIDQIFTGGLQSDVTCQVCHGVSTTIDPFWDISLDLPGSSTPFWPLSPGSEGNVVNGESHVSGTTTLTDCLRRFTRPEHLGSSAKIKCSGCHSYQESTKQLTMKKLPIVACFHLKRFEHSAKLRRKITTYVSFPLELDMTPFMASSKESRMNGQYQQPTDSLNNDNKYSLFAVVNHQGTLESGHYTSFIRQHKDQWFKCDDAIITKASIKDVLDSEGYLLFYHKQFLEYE

Row | Target | log2 ratio of Biotin-Ahx-Ub-VS probe labelling ([1]; compound concentration: 50uM) | log2 ratio of Biotin-Ahx-Ub-VS probe labelling ([1]; compound concentration: 200uM) | log2 ratio of Biotin-Ahx-Ub-VS probe labelling ([2]; compound concentration: 50uM) | log2 ratio of Biotin-Ahx-Ub-VS probe labelling ([2]; compound concentration: 200uM) | log2 ratio of Biotin-Ahx-Ub-VS probe labelling ([3]; compound concentration: 50uM) | log2 ratio of Biotin-Ahx-Ub-VS probe labelling ([3]; compound concentration: 200uM) | log2 ratio of Biotin-Ahx-Ub-VS probe labelling ([4]; compound concentration: 50uM) | log2 ratio of Biotin-Ahx-Ub-VS probe labelling ([4]; compound concentration: 200uM) | log2 ratio of Biotin-Ahx-Ub-VS probe labelling ([5]; compound concentration: 50uM) | log2 ratio of Biotin-Ahx-Ub-VS probe labelling ([5]; compound concentration: 200uM) | log2 ratio of Biotin-Ahx-Ub-VS probe labelling ([6]; compound concentration: 50uM) | log2 ratio of Biotin-Ahx-Ub-VS probe labelling ([6]; compound concentration: 200uM) | log2 ratio of Biotin-Ahx-Ub-VS probe labelling ([7]; compound concentration: 50uM) | log2 ratio of Biotin-Ahx-Ub-VS probe labelling ([7]; compound concentration: 200uM) | log2 ratio of Biotin-Ahx-Ub-VS probe labelling ([8]; compound concentration: 50uM) | log2 ratio of Biotin-Ahx-Ub-VS probe labelling ([8]; compound concentration: 200uM) | log2 ratio of Biotin-Ahx-Ub-VS probe labelling ([9]; compound concentration: 50uM) | log2 ratio of Biotin-Ahx-Ub-VS probe labelling ([9]; compound concentration: 200uM) | log2 ratio of Biotin-Ahx-Ub-VS probe labelling ([10]; compound concentration: 50uM) | log2 ratio of Biotin-Ahx-Ub-VS probe labelling ([10]; compound concentration: 200uM) | log2 ratio of Biotin-Ahx-Ub-VS probe labelling ([11]; compound concentration: 50uM) | log2 ratio of Biotin-Ahx-Ub-VS probe labelling ([11]; compound concentration: 200uM) | log2 ratio of Biotin-Ahx-Ub-VS probe labelling ([12]; compound concentration: 50uM) | log2 ratio of Biotin-Ahx-Ub-VS probe labelling ([12]; compound concentration: 200uM) | log2 ratio of Biotin-Ahx-Ub-VS probe labelling ([13]; compound concentration: 50uM) | log2 ratio of Biotin-Ahx-Ub-VS probe labelling ([13]; compound concentration: 200uM) | log2 ratio of Biotin-Ahx-Ub-VS probe labelling ([14]; compound concentration: 50uM) | log2 ratio of Biotin-Ahx-Ub-VS probe labelling ([14]; compound concentration: 200uM) | log2 ratio of Biotin-Ahx-Ub-VS probe labelling ([15]; compound concentration: 50uM) | log2 ratio of Biotin-Ahx-Ub-VS probe labelling ([15]; compound concentration: 200uM)
1 | UniProt Q5T2D3 | 0.00241 | -0.212 | -0.549 | -0.332 | -0.381 | -0.198 | -0.229 | 0.0599 | -0.157 | -0.202 | 0.0943 | -0.112 | 0.0194 | -0.186 | -0.173 | -0.329 | -0.0373 | 0.0195 | -0.0592 | -0.12 | -0.177 | 0.0818 | -0.361 | -0.177 | -0.0329 | -0.156 | -0.0344 | -0.199 | -0.00755 | -0.416
2 | USP5 (UniProt P45974) | 0.304 | 0.538 | -0.113 | -0.0873 | -0.0827 | -0.00169 | -0.0203 | 0.204 | 0.212 | 0.11 | 0.412 | -0.121 | 0.389 | 0.254 | 0.00846 | 0.00188 | 0.214 | 0.0804 | 0.00222 | -0.112 | 0.0451 | 0.134 | 0.0362 | -0.0604 | 0.236 | -0.0467 | 0.0744 | -0.095 | 0.22 | -0.287
3 | USP24 (UniProt Q9UPU5) | -0.487 | -1.48 (active) | -0.993 | -2.02 (active) | -0.374 | -0.994 | -0.209 | -0.569 | -0.878 | -1.68 (active) | -0.754 | -2.35 (active) | -0.355 | -1.41 (active) | -0.201 | -0.568 | -1.1 (active) | -2.46 (active) | -0.0604 | -0.635 | -0.0627 | -0.259 | -0.0337 | -0.691 | 0.0214 | -0.445 | 0.184 | -0.614 | -0.726 | -2.07 (active)
4 | USP8 (UniProt P40818) | -0.123 | -0.132 | -0.488 | -0.321 | -0.346 | -0.338 | -0.306 | -0.187 | -0.167 | -0.253 | 0.0209 | -0.351 | -0.00835 | -0.371 | -0.247 | -0.347 | -0.126 | -0.311 | -0.0892 | -0.0187 | -0.193 | -0.0275 | -0.286 | -0.268 | 0.0453 | -0.166 | -0.0844 | -0.245 | -0.136 | -0.61
5 | USP22 (UniProt Q9UPT9) | -0.105 | 0.476 | -0.278 | -0.429 | -0.208 | -0.176 | -0.0376 | -0.15 | -0.102 | -0.225 | -0.0223 | -0.226 | -0.0429 | -0.339 | 0.0391 | -0.233 | -0.0943 | -0.362 | -0.0796 | -0.154 | -0.085 | -0.0777 | -0.0691 | -0.277 | 0.136 | -0.123 | 0.101 | -0.302 | -0.16 | -0.168
